Seven molecules from PubChem BioAssay AID463208 (Broad Institute, 2010) can be followed below.

A number with no mark means an inactive call.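 How the source made its calls: active means AC50 at most tenfold above the top tested concentration; inconclusive means flat fit with 30 to 70% activity, or a poor fit; inactive means AC50 over tenfold above the top dose.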 Where only a bound is given, the exact number is not on record here.

Usually AC50 stands for the midpoint of the concentration-response curve, whichever way the signal moves.

A short description of the assay: inhibition of yeast nuclear histone deacetylase activity – cell lysate, fluorescence, yeast nuclear extract, mechanism study for Sdo1 growth activator project, dose response (AID 463208). Conditions: yeast nuclear extract HDAC activity, fluorogenic substrate.
For `CCOc1cccc(C(=O)NC(=S)NCc2cccnc2)c1`, the AC50 was more than 50 µM. Regarding `CCSc1nnc([C@H](CCSC)NC(=O)OC(C)(C)C)o1`, the AC50 was more than 50 µM. As for `Cc1c(/C=N/NC(=O)c2ccc(F)cc2)cnn1C`, the figure is more than 50 µM; as for `CSCC[C@H](NC(=O)OC(C)(C)C)c1nnc(SCC(N)=O)o1`, more than 50 µM.

For the molecule `Cc1ccc2c(CC(=O)NNC(=O)c3ccccc3)coc2c1`, the AC50 is more than 50 µM. As for `O=C(C(c1ccccc1)c1ccccc1)N(Cc1cccs1)C1CCS(=O)(=O)C1` (configuration not stated), the figure is more than 50 µM; as for `O=C(Nc1cccc(Cl)c1)c1ccc(NCC2CCCO2)c([N+](=O)[O-])c1` (configuration not stated), more than 50 µM.
